Structures are written as SMILES. Values joined by “and” are separate entries in the source; they are usually repeats but may differ in a detail not shown here. Equal values may be shown once. A number with no mark means an inactive call. Results filed as inconclusive are left out. A call without a number means that no potency is given here. Active and inactive are the calls of the source. Unless noted, the call rests on the fitted dose curve; in most records, active means well fitted curve in the direction sought with a large enough effect; inconclusive means small, poorly fitted or top-dose-only effect, or another doubt; inactive means no such curve, though single readings can be large; an effect the other way counts as inactive or inconclusive.

Experiment [1] deals with Bile acid receptor (Homo sapiens) (UniProt Q96RI1). Put plainly: qHTS assay for small molecule antagonists of farnesoid X receptor signaling (AID 588526; calls by dose curve). The method in brief:
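Concentration-response titrations were fitted to the Hill equation for half-maximal inhibition and maximal response, with data normalised to 50 uM chenodeoxycholic acid and DMSO control wells. Cells: FXR-UAS-bla HEK293T, dialyzed FBS.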

For experiment [2], the target named is Peroxisome proliferator-activated receptor gamma (Homo sapiens) (UniProt P37231). Put plainly: qHTS assay for small molecule antagonists of peroxisome proliferator-activated receptor gamma signaling (AID 588537; active means well fitted inhibition curve with a large enough effect in the signal ratio, with a control signal flat, not every such curve was filed as active; the % refers to the signal ratio;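 further: reporter cells co-stimulated with 50 nM rosiglitazone agonist during compound treatment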). The method in brief: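 HEK293 cells, PPAR-gamma-UAS-bla, 3000/well. Pre-incubation 6-6.5 h, 37 C. Compound titration with rosiglitazone 50 nM final, 16 h. CCF4 dye, 2 h RT, dual-emission fluorescence.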

In experiment [3] the target is Estrogen receptor (Homo sapiens) (UniProt P03372). The experiment can be described thus: qHTS assay for small molecule antagonists of estrogen receptor alpha signaling (AID 588513; active means well fitted curve in the direction sought with a large enough effect in the signal ratio, with a control signal flat, not every such curve was filed as active; the % refers to the signal ratio). The method, boiled down:
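Cells were plated at 5000/well and incubated 4 h at 37 C. Compounds were added as 1:2 dilution series, duplicates. 17-beta-estradiol (0.5nM final) was added for 18 h before CCF4 detection.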

For experiment [4] the target is unchanged. The experiment can be described thus: qHTS assay for small molecule agonists of estrogen receptor alpha signaling (AID 588514; calls by dose curve; further: nearly all actives have a fitted effect of over 70% in size). The method in brief: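 Read-out: CCF4 fluorescence from a beta-lactamase reporter in ER-alpha-UAS-bla HEK 293 cells after 18 hrs of compound exposure at 37 C. Normalized to 20 nM 17-beta-estradiol (100%) and DMSO (0%).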
A general note: Quantitative high-throughput screening tests each substance at several concentrations.

Experiment [5] in a line: qHTS Assay for Identification of Small Molecule Antagonists for NFkB Signaling Pathway (AID 895; active means well fitted inhibition curve with a large enough effect in the signal ratio, with a control signal flat, not every such curve was filed as active; the % refers to the signal ratio). The method, boiled down:
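NFkB-bla ME-180 cervical carcinoma cells with beta-lactamase reporter under NFkB response element; compounds added, then TNF alpha at 10 pM final (EC50), 5 h at 37 C. LiveBLAzer substrate 2 h, room temperature; emission 460/530 nm at 405 nm excitation.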

The target of experiment [6] is Pyruvate kinase PKM (Homo sapiens) (UniProt P14618). Put plainly: qHTS Assay for Activators of Human Muscle Pyruvate Kinase (AID 954; active means well fitted curve in the direction sought with a large enough effect, not every such curve was filed as active). The method in brief:
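A coupled luminescent readout tracked ATP made from ADP by purified PKM2. Final conditions included 0.1 nM enzyme, PEP and ADP at 0.5 and 0.1 mM, pH 7.2 imidazole buffer with BSA, and a one-hour room-temperature reaction.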

Experiment [7] has as its target Alpha-galactosidase A (Homo sapiens) (UniProt P06280). The experiment can be described thus: Counterscreen for Glucocerebrosidase Inhibitors: qHTS Assay for Human alpha-Galactosidase at pH 4.5 (AID 992). The method in brief:
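Citrate buffer pH 4.5, Tween-20 0.005%. Enzyme 2 nM, substrate 80 uM, 20 min RT. Stop pH 10. Fluorescence Ex 365/Em 440. AC50 by Hill fit.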
For orientation: A counterscreen serves to expose hits that act by an unwanted route or on another target.

The target in experiment [8] is alpha-glucosidase (Oryza sativa, rice) (UniProt Q653V4). The experiment can be described thus: Counterscreen for Glucocerebrosidase Inhibitors: qHTS Assay for Rice alpha-Glucosidase at pH 5.0 (AID 997). The method, boiled down: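 Endpoint fluorogenic assay at pH 5.0: compounds (0.7 nM to 77 uM) titrated against 4 nM rice enzyme and 400 uM 4-MU-alpha-glucoside for 20 min at room temperature; NaOH/glycine stop, read ex 365/em 440 nm, Hill-fitted AC50.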

Experiment [9] has as its target Cytochrome P450 2C9 (Homo sapiens) (UniProt P11712). Put plainly: qHTS for inhibitors of CYP2C9 against the NCATS DSHEA and TCM libraries (AID 1919973).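 Further: luminogenic pro-luciferin CYP2C9 substrate turned into luciferin with NADPH regeneration; series mostly up to about 34 µM.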 The method in brief: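 Substances were tested against enzyme with a pro-luciferin substrate; minus-enzyme wells served as background. After NADPH-initiated oxidation (30-45 min, RT), light was generated with P450-Glo reagent.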

In experiment [10] the target is Androgen receptor (Homo sapiens) (UniProt P10275). Put plainly: qHTS assay for small molecule agonists of androgen receptor signaling (AID 588515; active means well fitted curve in the direction sought with a large enough effect in the signal ratio, with a control signal flat; the % refers to the signal ratio). The conditions noted are these: AR-UAS-bla HEK293, beta-lactamase ratio, agonist 16 h; active compounds read high. The method in brief: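 Stimulation of an AR-responsive β-lactamase reporter in GripTite HEK293 cells was measured after 16 h compound exposure at 37 °C, via CCF4 fluorescence after 2 h RT. EC50 from Hill fits, normalized to R1881 at 30 nM.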

For experiment [11] the target is unchanged. The experiment can be described thus: qHTS assay for small molecule antagonists of androgen receptor signaling (AID 588516; active means well fitted curve in the direction sought with a large enough effect in the signal ratio, with a control signal flat, not every such curve was filed as active; the % refers to the signal ratio). The method in brief: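 Antagonist-mode qHTS: inhibition of R1881 (10 nM)-driven beta-lactamase expression in GripTite HEK 293 cells is measured after 16 h; values are Hill-derived IC50s normalized between R1881 and DMSO wells.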

Experiment [12] is described as follows: qHTS assay to identify small molecules that stimulate interleukin-8 (IL-8) secretion (AID 651758; active means well fitted activation curve with a large enough effect in the signal ratio; the % refers to the signal ratio). The method, boiled down:
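Quantitative HTS in THP-1 monocytic cells at 2000 cells per well, with 16 hrs compound incubation at 37 C. IL-8 in the medium was then quantified by HTRF immunoassay, read after 1-3 hrs at room temperature.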

Chain of Androgen receptor (Homo sapiens) (P10275 whole entry, looked up): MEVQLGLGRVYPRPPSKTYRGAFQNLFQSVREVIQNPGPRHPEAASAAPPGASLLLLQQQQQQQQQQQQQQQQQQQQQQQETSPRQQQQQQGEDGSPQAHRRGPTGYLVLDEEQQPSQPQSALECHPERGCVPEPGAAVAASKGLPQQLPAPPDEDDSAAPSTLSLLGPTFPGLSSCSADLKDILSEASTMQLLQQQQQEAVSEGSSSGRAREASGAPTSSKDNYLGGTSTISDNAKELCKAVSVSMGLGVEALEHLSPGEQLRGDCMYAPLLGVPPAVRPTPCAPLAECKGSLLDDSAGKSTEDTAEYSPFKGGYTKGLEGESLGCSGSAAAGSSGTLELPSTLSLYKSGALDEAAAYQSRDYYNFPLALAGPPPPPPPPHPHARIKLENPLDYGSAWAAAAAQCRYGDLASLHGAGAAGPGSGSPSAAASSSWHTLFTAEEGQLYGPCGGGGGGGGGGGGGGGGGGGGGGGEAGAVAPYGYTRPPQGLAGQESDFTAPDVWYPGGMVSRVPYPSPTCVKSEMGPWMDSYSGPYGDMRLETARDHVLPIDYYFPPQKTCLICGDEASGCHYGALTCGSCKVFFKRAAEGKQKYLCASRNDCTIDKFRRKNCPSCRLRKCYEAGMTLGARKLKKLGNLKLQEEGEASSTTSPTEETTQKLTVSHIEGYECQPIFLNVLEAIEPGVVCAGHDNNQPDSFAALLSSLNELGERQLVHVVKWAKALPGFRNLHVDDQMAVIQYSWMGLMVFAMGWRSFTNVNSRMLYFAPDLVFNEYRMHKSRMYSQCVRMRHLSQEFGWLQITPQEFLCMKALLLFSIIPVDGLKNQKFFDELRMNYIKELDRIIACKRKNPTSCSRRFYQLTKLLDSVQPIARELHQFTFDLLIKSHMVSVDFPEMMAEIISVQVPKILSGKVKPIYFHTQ
Chain of Peroxisome proliferator-activated receptor gamma (Homo sapiens) (P37231 whole entry, looked up): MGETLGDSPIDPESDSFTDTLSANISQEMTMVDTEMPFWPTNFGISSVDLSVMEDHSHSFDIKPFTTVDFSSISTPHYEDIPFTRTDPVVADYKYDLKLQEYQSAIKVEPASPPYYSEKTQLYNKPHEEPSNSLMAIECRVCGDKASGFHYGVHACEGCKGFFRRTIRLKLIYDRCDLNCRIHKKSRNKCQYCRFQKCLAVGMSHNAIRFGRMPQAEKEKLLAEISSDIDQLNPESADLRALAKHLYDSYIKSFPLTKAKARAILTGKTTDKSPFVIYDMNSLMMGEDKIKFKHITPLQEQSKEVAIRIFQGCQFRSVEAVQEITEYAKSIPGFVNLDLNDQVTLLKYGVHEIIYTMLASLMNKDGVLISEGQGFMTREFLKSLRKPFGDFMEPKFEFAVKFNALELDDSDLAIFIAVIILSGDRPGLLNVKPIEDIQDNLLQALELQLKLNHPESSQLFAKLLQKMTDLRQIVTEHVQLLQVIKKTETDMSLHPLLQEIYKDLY
Chain of Cytochrome P450 2C9 (Homo sapiens) (P11712 whole entry, looked up): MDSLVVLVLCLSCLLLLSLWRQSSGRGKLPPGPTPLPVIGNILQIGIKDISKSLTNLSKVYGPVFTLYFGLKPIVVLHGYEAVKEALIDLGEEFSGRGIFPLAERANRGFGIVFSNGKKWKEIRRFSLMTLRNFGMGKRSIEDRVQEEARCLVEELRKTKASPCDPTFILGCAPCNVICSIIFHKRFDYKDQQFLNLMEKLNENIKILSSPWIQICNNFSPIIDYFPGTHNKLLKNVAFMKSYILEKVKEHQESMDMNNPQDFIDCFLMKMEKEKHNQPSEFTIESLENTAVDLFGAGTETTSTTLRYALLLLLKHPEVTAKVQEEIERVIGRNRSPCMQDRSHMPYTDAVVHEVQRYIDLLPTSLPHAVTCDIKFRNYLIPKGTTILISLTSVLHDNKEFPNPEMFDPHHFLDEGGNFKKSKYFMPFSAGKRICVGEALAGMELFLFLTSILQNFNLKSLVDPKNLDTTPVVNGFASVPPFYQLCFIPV
Chain of Estrogen receptor (Homo sapiens) (P03372 whole entry, looked up): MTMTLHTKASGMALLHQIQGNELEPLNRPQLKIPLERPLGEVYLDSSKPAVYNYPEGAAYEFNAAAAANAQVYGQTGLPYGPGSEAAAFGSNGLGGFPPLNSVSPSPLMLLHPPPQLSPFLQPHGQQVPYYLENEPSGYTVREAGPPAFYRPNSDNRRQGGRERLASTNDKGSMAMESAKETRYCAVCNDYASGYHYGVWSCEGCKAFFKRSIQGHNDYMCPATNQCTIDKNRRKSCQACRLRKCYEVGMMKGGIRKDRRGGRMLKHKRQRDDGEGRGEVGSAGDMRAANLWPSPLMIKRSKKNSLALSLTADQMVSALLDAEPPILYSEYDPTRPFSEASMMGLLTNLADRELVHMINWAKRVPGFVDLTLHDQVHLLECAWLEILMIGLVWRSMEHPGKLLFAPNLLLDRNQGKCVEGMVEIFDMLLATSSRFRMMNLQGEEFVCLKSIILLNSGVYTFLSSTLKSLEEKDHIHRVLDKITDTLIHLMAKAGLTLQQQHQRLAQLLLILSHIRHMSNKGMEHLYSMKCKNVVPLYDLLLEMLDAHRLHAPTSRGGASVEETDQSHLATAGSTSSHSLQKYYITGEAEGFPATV
Chain of Bile acid receptor (Homo sapiens) (Q96RI1 whole entry, looked up): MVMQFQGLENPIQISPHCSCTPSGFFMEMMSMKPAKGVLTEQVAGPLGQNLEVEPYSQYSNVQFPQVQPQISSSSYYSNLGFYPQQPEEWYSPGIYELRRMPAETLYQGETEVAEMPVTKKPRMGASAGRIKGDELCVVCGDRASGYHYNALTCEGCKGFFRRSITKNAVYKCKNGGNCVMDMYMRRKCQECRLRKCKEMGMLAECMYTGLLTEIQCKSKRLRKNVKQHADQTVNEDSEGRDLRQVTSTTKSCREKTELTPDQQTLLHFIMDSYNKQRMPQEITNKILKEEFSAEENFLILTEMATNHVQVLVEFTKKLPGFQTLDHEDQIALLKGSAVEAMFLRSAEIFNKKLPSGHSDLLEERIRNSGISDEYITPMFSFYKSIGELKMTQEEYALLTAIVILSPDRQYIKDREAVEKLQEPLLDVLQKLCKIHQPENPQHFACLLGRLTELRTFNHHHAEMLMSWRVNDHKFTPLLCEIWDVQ
Chain of Pyruvate kinase PKM (Homo sapiens) (P14618 whole entry, looked up): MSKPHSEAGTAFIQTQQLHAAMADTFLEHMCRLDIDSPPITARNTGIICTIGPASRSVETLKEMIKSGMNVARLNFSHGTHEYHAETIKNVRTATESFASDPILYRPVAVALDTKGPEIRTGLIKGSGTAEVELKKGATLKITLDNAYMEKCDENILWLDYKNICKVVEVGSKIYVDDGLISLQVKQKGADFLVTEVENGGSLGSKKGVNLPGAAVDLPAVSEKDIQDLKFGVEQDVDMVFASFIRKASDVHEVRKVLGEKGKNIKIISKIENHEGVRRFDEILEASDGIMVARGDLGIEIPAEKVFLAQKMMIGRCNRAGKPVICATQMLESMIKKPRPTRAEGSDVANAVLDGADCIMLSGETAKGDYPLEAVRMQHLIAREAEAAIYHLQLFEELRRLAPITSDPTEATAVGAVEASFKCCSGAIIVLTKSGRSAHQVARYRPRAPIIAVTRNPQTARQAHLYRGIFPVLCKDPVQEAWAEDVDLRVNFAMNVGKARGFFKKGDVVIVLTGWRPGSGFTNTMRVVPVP
Chain of Alpha-galactosidase A (Homo sapiens) (P06280 whole entry, looked up): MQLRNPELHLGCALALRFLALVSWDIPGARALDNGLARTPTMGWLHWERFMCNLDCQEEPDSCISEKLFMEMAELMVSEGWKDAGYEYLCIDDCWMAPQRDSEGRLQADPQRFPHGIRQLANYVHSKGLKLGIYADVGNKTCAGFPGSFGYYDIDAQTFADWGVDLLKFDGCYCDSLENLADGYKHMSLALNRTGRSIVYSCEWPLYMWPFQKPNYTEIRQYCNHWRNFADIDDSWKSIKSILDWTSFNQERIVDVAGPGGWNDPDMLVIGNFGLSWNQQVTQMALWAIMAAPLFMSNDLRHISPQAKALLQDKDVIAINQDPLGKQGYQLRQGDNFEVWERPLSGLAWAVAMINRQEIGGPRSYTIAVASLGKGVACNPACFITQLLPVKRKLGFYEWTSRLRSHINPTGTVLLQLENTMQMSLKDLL

For `C=CC(C)(O)CCC=C(C)C` (stereo unspecified), the molecule was called inactive in experiment [1] and in experiment [2].
Regarding `COS(C)(=O)=O`, the call in [3] and in [4] was inactive.
Take `CN1[C@@H]2CC[C@H]1CC(OC(=O)[C@@H](O)c1ccccc1)C2` (stereo partly specified): the Potency result in experiment [5] was “inactive”. Also, the molecule was classed as inactive in experiment [6], in [7] and in experiment [8].
For the molecule `COc1ccc2ccc(=O)oc2c1`, the Potency entry in [9] is “inactive”.
Consider `C=C(C)[C@H]1CC=C(C)C(=O)C1`, for which the activation in [10] was 12.8% and -1.39%. Besides, the outcome in [11] and in experiment [12] was inactive. For the same molecule, the Potency entry in experiment [9] was “inactive”.
For `CCCN(CCC)C(=O)[C@@H](CCC(=O)O)NC(=O)c1ccccc1`, the result in [6], in experiment [7] and in [8] was inactive.

For the origin of these results see PubChem BioAssay (NCATS).
